Compound activity deposited in PubChem BioAssay by National Center for Advancing Translational Sciences (NCATS).
This is a sample that favours compounds with a hit; in the whole collection about 19% have one here.
TDP1 cell noCPT = qHTS for Inhibitors of human tyrosyl-DNA phosphodiesterase 1 (TDP1): qHTS in cells in absence of CPT; DT40 Tdp1-/- hTDP1 cells, no CPT, ATP luminescence, 48 h; Potency, µM (top dose mostly 46.2 µM), inactives show at the top dose activity change, negative = growth inhibition, usual class: inhibitors; 420,000 tested, 15% active; AID 686978, 2013; note: potency is the fitted concentration of half-maximal effect; nearly all actives have a fitted effect of over 55% in size
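Seeded 400 DT40-hTDP1 cells/well (vehicle DMSO, no 20 nM CPT); pinned compounds; ≥48 hr at 37 °C; CellTiter-Glo luminescence as viability measure.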
IL-1B inflam inh = inhibitors of inflammasome signaling (IL-1 beta secretion); THP-1 LPS/ATP IL-1B secretion, AlphaLISA, 16 h; active compounds read low; activity change, % at 57.5 µM; 360,000 tested, 4.7% active; in the data active = activity change below about -50%; inconclusive = mostly about -30% to -49%
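THP-1 cells pretreated 1 hr with compounds (up to 57.5 uM final), then stimulated with LPS (250 ng/mL final) plus ATP (1.25 mM final); secreted IL-1B measured by AlphaLISA after 16 hr, decreased signal indicating inhibition.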
HT1080 IDH1KD tx = kills HT-1080 cells with IDH1 knockdown. HT-1080 IDH1 knockdown viability, ATP luminescence, 48 h. Potency, µM (doses to about 46.1 µM), without a hit: top-dose activity, negative = toxicity, hits mostly cytotoxic. 360,000 tested, 2% active. AID 686971;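 note: potency is the fitted concentration of half-maximal effect; 0% = DMSO wells and -100% = cell-free medium wells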
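Viability of IDH1-knockdown HT-1080 fibrosarcoma cells was assessed by CellTiter-Glo after 48 h at 37 °C with titrated compound; concentration-effect curves were classified by fit quality and response size.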
DT40 TDP1 CPT = DT40-hTDP1 cell growth loss with CPT | chicken DT40 Tdp1-/-;hTDP1 cells + 20 nM CPT, ATP luminescence, 48 h | Potency, µM (titrated, usually from 46.2 µM), without a hit: at the highest dose activity change, negative = growth inhibition, hits mostly inhibitors | 420,000 tested, 12% active | AID 686979; note: potency is the fitted concentration of half-maximal effect; nearly all actives have a fitted effect of over 55% in size
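Chicken DT40 Tdp1-/- cells stably complemented with human TDP1 were seeded at 400 cells/well in medium containing 20 nM camptothecin, exposed to pin-transferred compounds, and grown at 37 °C for at least 48 hr. Viability was read as ATP luminescence.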
uPA generation = inhibitors of cell surface uPA generation. cell surface uPA generation assay, qHTS. Potency, µM (series often up to 38.3 µM), for the others: top-dose activity change, negative = inhibition, actives largely listed as inhibitors. 330,000 tested, 0.31% active. AID 540303; active = well fitted inhibition curve with a large enough effect; inconclusive = small, poorly fitted or top-dose-only effect; inactive = no such curve, though single readings can be large or run the other way; tested in mouse RAW 264.7 cells; note: potency is the fitted concentration of half-maximal effect; nearly all actives have a fitted effect of over 55% in size
HT1080-NT tox = kills 2HG-producing HT-1080-NT fibrosarcoma cells; Potency, µM (top dose mostly 46.1 µM), inactives show at the top dose activity, negative = less viability, hits mostly cytotoxic; 360,000 tested, 1.6% active; AID 686970; HT-1080-NT fibrosarcoma viability, CellTiter-Glo ATP luminescence, 48 h;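 note: NT is the 2HG producing partner of a matched IDH1 knockdown line; potency is the fitted concentration of half-maximal effect; 0% = DMSO-treated cells and -100% = media-only wells without cells; nearly all actives have a fitted effect of over 55% in size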
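Compounds were tested in concentration-response format on HT-1080-NT cells for 48 hours at 37 degrees C. Cell viability came from CellTiter-Glo luminescence; curves were classified by r2, response magnitude and activity.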
The depositor's hits bear a star; ? = inconclusive; . = no result shown; [ ] = dose if it differs, or a comment. Unless noted, calls come from the whole dose curve; as a rule, active = well fitted curve in the direction sought with a large enough effect; inconclusive = small, poorly fitted or top-dose-only effect, or another doubt; inactive = no such curve, though single readings can be large; an effect the other way counts as inactive or inconclusive. Unless noted, % is set by controls: 0 for no effect and ±100 for the full control effect.

SMILES	TDP1 cell noCPT	IL-1B inflam inh	HT1080 IDH1KD tx	DT40 TDP1 CPT	uPA generation	HT1080-NT tox
COC(=O)c1c(-c2ccc(F)cc2)noc1N	-18.6%	-7.7	11.2µM*	-15.0%	.	6.1%[9.24 µM]
CC1CC(C)CN(CCCNC(=O)CN2C(=O)CSc3ccc(S(=O)(=O)N4CCCCC4)cc32)C1 (stereo not given)	-6.6%	-60.0*	1.4%	?	-4.3%	-2.9%
Cc1ccc(S(=O)(=O)N(CC(=O)Nc2cccnc2)c2cc(Cl)ccc2C)cc1	18.4µM*	.	.	16.4µM*	.	.
COc1ccc2c(c1)CCc1cnc(-n3ncc(C(=O)NCC(C)(C)CN(C)C)c3C)nc1-2	?	.	.	4.9%[9.04 µM]	.	.
CCOC(=O)C1(C)CCCN(C(=O)c2c(F)cccc2F)C1 (stereo not given)	-9.2%	8.6	0.8%	-13.8%	.	?
Cc1cccc2nc(CSc3nc4ccccc4[nH]3)cn12	-14.9%	-66.5*	-0.7%	18.9%	-3.6%	4.2%
O=C(CSc1nc2c(oc3ccccc32)c(=O)n1Cc1ccco1)Nc1cccc(Cl)c1	20.6µM*	.	.	?	.	.
N#Cc1ccc(Oc2ccc(NC(=O)C3CC=CCC3C(=O)O)cc2)cc1 (stereo not given)	?	6.7	-8.6%	-24.6%	6.3%	1.1%
Cc1occc1-c1nnc(SCC(=O)Nc2ccccn2)o1	?	-1.1	-0.6%	?	-2.2%	-20.6%
CCc1cc2c(c(CC)n1)CCC(=O)N2Cc1ccc(-c2ccccc2-c2nn[nH]n2)cc1	-3.3%	.	.	9.6%	.	.
Cc1c(C(=O)N/N=C/c2ccccn2)nnn1-c1nonc1N	?	?	5.7%	12.9%	0.7%	18.5%
CC(C)c1ccc(NC(=O)N2CCc3nc(NCc4cccc(Oc5ccccc5)c4)ncc3C2)cc1	16.4µM*	-0.1	?	?	.	?
O=[N+]([O-])c1cc(C(F)(F)F)ccc1NCCCCNS(=O)(=O)c1ccc2ccccc2c1	23.1µM*	10.4	?	20.6µM*	.	-5.3%
CCCCCCCCN1C(=O)[C@H](CC(=O)N2CCN(C(=O)C3CC3)CC2)C[C@@]2(C(=O)OC)CCCCC=C12	16.4µM*	-51.4*	?	?	.	?
COc1oc(C(=O)NC2CCCCC2)c(-c2ccc(Cl)cc2)c1S(=O)(=O)c1ccccc1	20.6µM*	-57.7*	?	?	-3.5%	?
COc1ccccc1N(C)S(=O)(=O)c1ccc(C)c(C(=O)N2CCCCCC2)c1	7.31µM*	-1.7	1.8%	7.31µM*	-0.3%	2.9%
CC(C)(C)Cc1c(-c2ccc(Br)cc2)nc2ccc(Cl)cn12	?	60.6	?	20.6µM*	.	?
Cc1ccc(C)c(-n2c3nc(=O)[nH]c(=O)c-3cc3cc([N+](=O)[O-])ccc32)c1	0.82µM*	-99.3*	5.17µM*	1.16µM*	-10.2%	6.51µM*
COc1cccc(-c2nn(C)c3sc(C(=O)NCc4ccc(C)o4)cc23)c1	23.1µM*	0.0	?	?	-10.2%	-19.8%
CCc1ccc(CNC(=O)Cc2ccc(NC(=O)N3CCSc4ncccc43)cc2)cc1	23.1µM*	.	.	25.9µM*	.	.
COc1ccccc1CNC(=O)COc1cc(=O)n(C)c2ccccc12	?	.	.	-28.2%	.	.
C[N+]1(CC(=O)OC2CCCCCCCCCCC2)CCCC1	2.59µM*	-6.5	?	4.11µM*	-5.0%	?
COc1ccc(CCNC(=S)Nc2cc(C)cc(C)c2)cc1	23.1µM*	-10.2	2.0%	?	3.6%	-7.3%
CCC(=O)c1ccc(OCC(O)CN2CCN(S(=O)(=O)N3CCCCC3)CC2)cc1 (stereo not given)	?	-11.0	4.6%	?	-0.3%	2.5%
CCOC(=O)C1=C(CSCc2ccccc2)NC(=O)NC1c1cc(C)ccc1C (stereo not given)	?	-51.3*	?	?	-27.3%	?
